# ChEMBL document CHEMBL1961873, “Compounds: GSK PKIS; Assays: Nanosyn kinase panel” (2012)
# Key:
# [1] = target: PAS domain-containing serine/threonine-protein kinase (Homo sapiens) (UniProt Q96RG2); settings: at 0.1 µM
# [2] = target: PAS domain-containing serine/threonine-protein kinase (Homo sapiens) (UniProt Q96RG2); settings: at 1 µM
# [3] = target: Phosphorylase b kinase gamma catalytic chain, skeletal muscle/heart isoform (Homo sapiens) (UniProt Q16816); settings: at 0.1 µM
# [4] = target: Phosphorylase b kinase gamma catalytic chain, skeletal muscle/heart isoform (Homo sapiens) (UniProt Q16816); settings: at 1 µM
# [5] = target: Phosphorylase b kinase gamma catalytic chain, liver/testis isoform (Homo sapiens) (UniProt P15735); settings: at 0.1 µM
# [6] = target: Phosphorylase b kinase gamma catalytic chain, liver/testis isoform (Homo sapiens) (UniProt P15735); settings: at 1 µM
# [7] = target: Serine/threonine-protein kinase pim-1 (Homo sapiens) (UniProt P11309); settings: at 0.1 µM
# Serine/threonine-protein kinase pim-1 (Homo sapiens), sequence (P11309 whole entry, looked up): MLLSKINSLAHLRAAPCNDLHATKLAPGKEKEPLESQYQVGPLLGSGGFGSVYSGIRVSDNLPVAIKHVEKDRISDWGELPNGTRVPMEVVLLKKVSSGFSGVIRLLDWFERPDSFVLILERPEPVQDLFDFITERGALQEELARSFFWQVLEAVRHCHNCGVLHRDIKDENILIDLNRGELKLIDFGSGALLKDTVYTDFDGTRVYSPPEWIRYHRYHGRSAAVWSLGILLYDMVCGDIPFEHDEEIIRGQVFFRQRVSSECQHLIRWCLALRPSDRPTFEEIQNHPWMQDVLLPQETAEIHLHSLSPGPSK
# [8] = target: Serine/threonine-protein kinase pim-1 (Homo sapiens) (UniProt P11309); settings: at 1 µM
# [9] = target: Serine/threonine-protein kinase pim-2 (Homo sapiens) (UniProt Q9P1W9); settings: at 0.1 µM
# [10] = target: Serine/threonine-protein kinase pim-2 (Homo sapiens) (UniProt Q9P1W9); settings: at 1 µM
# [11] = target: Serine/threonine-protein kinase pim-3 (Homo sapiens) (UniProt Q86V86); settings: at 0.1 µM
# [12] = target: Serine/threonine-protein kinase pim-3 (Homo sapiens) (UniProt Q86V86); settings: at 1 µM
# [13] = target: MAP kinase-activated protein kinase 5 (Homo sapiens) (UniProt Q8IW41); settings: at 0.1 µM
# [14] = target: MAP kinase-activated protein kinase 5 (Homo sapiens) (UniProt Q8IW41); settings: at 1 µM
# [15] = target: Serine/threonine-protein kinase SIK1 (Homo sapiens) (UniProt P57059); settings: at 0.1 µM
# [16] = target: Serine/threonine-protein kinase SIK1 (Homo sapiens) (UniProt P57059); settings: at 1 µM
# [17] = target: Serine/threonine-protein kinase SIK2 (Homo sapiens) (UniProt Q9H0K1); settings: at 0.1 µM
# Serine/threonine-protein kinase SIK2 (Homo sapiens), sequence (Q9H0K1 whole entry, looked up): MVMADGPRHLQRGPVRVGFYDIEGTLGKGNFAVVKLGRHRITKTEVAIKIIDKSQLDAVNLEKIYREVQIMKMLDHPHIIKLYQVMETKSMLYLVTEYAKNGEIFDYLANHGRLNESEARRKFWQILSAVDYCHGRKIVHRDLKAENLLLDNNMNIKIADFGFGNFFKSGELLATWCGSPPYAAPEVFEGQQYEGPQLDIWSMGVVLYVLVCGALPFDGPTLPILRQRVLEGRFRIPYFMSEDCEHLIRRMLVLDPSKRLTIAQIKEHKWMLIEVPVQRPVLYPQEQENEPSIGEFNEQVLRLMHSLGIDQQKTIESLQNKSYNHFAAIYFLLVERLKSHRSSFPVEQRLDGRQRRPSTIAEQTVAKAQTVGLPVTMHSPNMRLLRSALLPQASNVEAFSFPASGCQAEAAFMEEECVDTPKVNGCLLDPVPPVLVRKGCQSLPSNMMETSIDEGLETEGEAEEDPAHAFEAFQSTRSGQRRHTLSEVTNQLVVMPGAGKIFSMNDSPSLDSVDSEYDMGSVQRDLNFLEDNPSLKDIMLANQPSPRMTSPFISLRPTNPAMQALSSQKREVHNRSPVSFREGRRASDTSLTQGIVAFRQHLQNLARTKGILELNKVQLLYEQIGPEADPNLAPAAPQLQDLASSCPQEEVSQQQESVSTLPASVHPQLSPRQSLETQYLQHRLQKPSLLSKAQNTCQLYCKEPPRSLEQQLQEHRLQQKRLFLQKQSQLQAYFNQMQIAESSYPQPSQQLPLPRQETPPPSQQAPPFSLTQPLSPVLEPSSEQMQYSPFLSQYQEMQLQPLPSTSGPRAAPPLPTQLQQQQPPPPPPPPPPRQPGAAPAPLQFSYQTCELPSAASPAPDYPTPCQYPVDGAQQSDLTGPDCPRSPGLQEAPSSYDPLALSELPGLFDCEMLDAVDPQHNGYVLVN
# [18] = target: Serine/threonine-protein kinase SIK2 (Homo sapiens) (UniProt Q9H0K1); settings: at 1 µM
# [19] = target: Serine/threonine-protein kinase TBK1 (Homo sapiens) (UniProt Q9UHD2); settings: at 0.1 µM
# [20] = target: Serine/threonine-protein kinase TBK1 (Homo sapiens) (UniProt Q9UHD2); settings: at 1 µM
# [21] = target: Testis-specific serine/threonine-protein kinase 1 (Homo sapiens) (UniProt Q9BXA7); settings: at 0.1 µM
# [22] = target: Testis-specific serine/threonine-protein kinase 1 (Homo sapiens) (UniProt Q9BXA7); settings: at 1 µM
# [23] = target: Testis-specific serine/threonine-protein kinase 2 (Homo sapiens) (UniProt Q96PF2); settings: at 0.1 µM
# Testis-specific serine/threonine-protein kinase 2 (Homo sapiens), sequence (Q96PF2 whole entry, canonical isoform): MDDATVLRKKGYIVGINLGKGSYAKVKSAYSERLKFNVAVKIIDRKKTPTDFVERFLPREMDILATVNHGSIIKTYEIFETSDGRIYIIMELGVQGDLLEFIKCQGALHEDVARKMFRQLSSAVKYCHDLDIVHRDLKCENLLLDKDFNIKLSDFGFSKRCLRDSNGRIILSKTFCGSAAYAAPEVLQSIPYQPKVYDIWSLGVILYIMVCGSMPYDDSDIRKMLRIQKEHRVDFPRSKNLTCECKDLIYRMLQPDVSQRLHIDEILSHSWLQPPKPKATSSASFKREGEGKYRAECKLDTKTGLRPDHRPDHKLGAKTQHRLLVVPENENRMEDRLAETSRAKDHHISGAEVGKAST
# [24] = target: Testis-specific serine/threonine-protein kinase 2 (Homo sapiens) (UniProt Q96PF2); settings: at 1 µM
# [25] = target: Casein kinase I isoform alpha (Homo sapiens) (UniProt P48729); settings: at 0.1 µM
# [26] = target: Casein kinase I isoform alpha (Homo sapiens) (UniProt P48729); settings: at 1 µM
# [27] = target: Casein kinase I isoform gamma-1 (Homo sapiens) (UniProt Q9HCP0); settings: at 0.1 µM
# Casein kinase I isoform gamma-1 (Homo sapiens), sequence (Q9HCP0 whole entry, looked up, canonical isoform): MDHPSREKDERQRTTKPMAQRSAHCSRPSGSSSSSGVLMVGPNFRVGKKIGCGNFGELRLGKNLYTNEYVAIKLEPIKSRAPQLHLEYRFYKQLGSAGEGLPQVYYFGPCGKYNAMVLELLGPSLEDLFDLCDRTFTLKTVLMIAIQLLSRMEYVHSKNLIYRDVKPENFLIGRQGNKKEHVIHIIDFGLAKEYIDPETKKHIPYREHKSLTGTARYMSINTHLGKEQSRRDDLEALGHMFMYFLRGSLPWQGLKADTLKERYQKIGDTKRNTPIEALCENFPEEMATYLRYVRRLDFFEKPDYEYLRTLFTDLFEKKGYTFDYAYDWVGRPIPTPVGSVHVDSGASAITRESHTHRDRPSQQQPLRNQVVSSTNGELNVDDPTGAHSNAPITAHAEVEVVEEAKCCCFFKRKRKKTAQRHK
# [28] = target: Casein kinase I isoform gamma-1 (Homo sapiens) (UniProt Q9HCP0); settings: at 1 µM
# [29] = target: Casein kinase I isoform gamma-2 (Homo sapiens) (UniProt P78368); settings: at 0.1 µM
# [30] = target: Casein kinase I isoform gamma-2 (Homo sapiens) (UniProt P78368); settings: at 1 µM
# [31] = target: Casein kinase I isoform gamma-3 (Homo sapiens) (UniProt Q9Y6M4); settings: at 0.1 µM
# [32] = target: Casein kinase I isoform gamma-3 (Homo sapiens) (UniProt Q9Y6M4); settings: at 1 µM
# [33] = target: Cyclin-dependent kinase 1 (Homo sapiens) (UniProt P06493); settings: at 0.1 µM
# [34] = target: Cyclin-dependent kinase 1 (Homo sapiens) (UniProt P06493); settings: at 1 µM
# [35] = target: Cyclin-dependent kinase 2 (Homo sapiens) (UniProt P24941); settings: at 0.1 µM
# [36] = target: Cyclin-dependent kinase 2 (Homo sapiens) (UniProt P24941); settings: at 1 µM
# [37] = target: Cyclin-dependent kinase 2 (Homo sapiens) (UniProt P24941); settings: at 0.1 µM; remark: listed apart in the source
# [38] = target: Cyclin-dependent kinase 2 (Homo sapiens) (UniProt P24941); settings: at 1 µM; remark: listed apart in the source
# [39] = target: T1, CDK3/Cyclin E (Homo sapiens) (UniProt P24864+Q00526); settings: at 0.1 µM
# [40] = target: T1, CDK3/Cyclin E (Homo sapiens); settings: at 1 µM
# [41] = target: Cyclin-dependent kinase 4 (Homo sapiens) (UniProt P11802); settings: at 0.1 µM
# Cyclin-dependent kinase 4 (Homo sapiens), sequence (P11802 whole entry): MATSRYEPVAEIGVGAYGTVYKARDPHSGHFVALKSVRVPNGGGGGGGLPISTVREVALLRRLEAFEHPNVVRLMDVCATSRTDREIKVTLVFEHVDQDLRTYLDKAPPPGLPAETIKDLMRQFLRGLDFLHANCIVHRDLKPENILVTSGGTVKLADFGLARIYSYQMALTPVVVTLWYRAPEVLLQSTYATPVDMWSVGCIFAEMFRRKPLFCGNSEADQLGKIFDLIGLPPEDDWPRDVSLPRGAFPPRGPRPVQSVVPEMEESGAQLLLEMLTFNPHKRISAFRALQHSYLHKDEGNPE
# [42] = target: Cyclin-dependent kinase 4 (Homo sapiens) (UniProt P11802); settings: at 1 µM
# [43] = target: Cyclin-dependent kinase 5 (Homo sapiens) (UniProt Q00535); settings: at 0.1 µM
# Cyclin-dependent kinase 5 (Homo sapiens), sequence (Q00535 whole entry, looked up): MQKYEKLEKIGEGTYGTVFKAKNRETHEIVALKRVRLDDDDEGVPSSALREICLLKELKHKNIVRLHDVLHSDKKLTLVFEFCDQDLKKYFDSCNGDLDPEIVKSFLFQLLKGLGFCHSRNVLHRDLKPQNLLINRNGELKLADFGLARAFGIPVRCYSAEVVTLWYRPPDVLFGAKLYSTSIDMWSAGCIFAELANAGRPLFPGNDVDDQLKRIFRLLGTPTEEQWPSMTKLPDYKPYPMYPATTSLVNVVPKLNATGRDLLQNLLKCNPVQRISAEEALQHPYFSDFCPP
# [44] = target: Cyclin-dependent kinase 5 (Homo sapiens) (UniProt Q00535); settings: at 1 µM
# [45] = target: Cyclin-dependent kinase 6 (Homo sapiens) (UniProt Q00534); settings: at 0.1 µM
# [46] = target: Cyclin-dependent kinase 6 (Homo sapiens) (UniProt Q00534); settings: at 1 µM
# [47] = target: Dual specificity protein kinase CLK2 (Homo sapiens) (UniProt P49760); settings: at 0.1 µM
# [48] = target: Dual specificity protein kinase CLK2 (Homo sapiens) (UniProt P49760); settings: at 1 µM
# [49] = target: Dual specificity protein kinase CLK3 (Homo sapiens) (UniProt P49761); settings: at 0.1 µM
# Dual specificity protein kinase CLK3 (Homo sapiens), sequence (P49761 whole entry, looked up): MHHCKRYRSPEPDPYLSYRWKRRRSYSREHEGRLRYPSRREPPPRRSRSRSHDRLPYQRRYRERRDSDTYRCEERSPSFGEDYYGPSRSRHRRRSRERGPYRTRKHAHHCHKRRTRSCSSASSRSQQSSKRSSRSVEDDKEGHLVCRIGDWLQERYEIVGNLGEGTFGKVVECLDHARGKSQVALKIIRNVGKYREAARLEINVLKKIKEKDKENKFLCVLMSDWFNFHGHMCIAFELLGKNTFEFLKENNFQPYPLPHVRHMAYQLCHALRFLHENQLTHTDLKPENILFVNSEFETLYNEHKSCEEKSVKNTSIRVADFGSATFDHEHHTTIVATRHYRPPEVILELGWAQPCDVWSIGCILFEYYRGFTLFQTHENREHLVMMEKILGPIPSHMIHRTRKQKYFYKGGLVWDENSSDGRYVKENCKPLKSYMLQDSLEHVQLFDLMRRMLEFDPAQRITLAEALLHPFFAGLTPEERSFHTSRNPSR
# [50] = target: Dual specificity protein kinase CLK3 (Homo sapiens) (UniProt P49761); settings: at 1 µM
# [51] = target: Dual specificity tyrosine-phosphorylation-regulated kinase 1A (Homo sapiens) (UniProt Q13627); settings: at 0.1 µM
# [52] = target: Dual specificity tyrosine-phosphorylation-regulated kinase 1A (Homo sapiens) (UniProt Q13627); settings: at 1 µM
# [53] = target: Dual specificity tyrosine-phosphorylation-regulated kinase 1B (Homo sapiens) (UniProt Q9Y463); settings: at 0.1 µM
# Dual specificity tyrosine-phosphorylation-regulated kinase 1B (Homo sapiens), sequence (Q9Y463 whole entry, looked up): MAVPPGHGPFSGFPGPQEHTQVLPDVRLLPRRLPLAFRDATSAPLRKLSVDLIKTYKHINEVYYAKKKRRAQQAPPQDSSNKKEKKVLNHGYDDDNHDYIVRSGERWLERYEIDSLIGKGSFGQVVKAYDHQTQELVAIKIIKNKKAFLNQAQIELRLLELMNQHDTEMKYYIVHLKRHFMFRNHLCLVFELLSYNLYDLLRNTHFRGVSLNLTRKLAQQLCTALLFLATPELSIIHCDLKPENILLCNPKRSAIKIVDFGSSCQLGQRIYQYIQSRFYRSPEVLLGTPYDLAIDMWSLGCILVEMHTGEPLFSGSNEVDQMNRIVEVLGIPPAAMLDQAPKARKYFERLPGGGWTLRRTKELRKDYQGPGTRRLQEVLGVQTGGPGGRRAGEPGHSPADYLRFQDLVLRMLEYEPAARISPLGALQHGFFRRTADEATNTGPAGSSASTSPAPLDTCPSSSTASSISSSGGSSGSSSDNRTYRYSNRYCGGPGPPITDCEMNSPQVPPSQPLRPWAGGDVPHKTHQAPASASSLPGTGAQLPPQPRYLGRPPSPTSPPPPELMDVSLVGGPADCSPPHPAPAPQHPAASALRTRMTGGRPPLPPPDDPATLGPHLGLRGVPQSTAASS
# [54] = target: Dual specificity tyrosine-phosphorylation-regulated kinase 1B (Homo sapiens) (UniProt Q9Y463); settings: at 1 µM
# [55] = target: Dual specificity tyrosine-phosphorylation-regulated kinase 2 (Homo sapiens) (UniProt Q92630); settings: at 0.1 µM
# Dual specificity tyrosine-phosphorylation-regulated kinase 2 (Homo sapiens), sequence (Q92630 whole entry): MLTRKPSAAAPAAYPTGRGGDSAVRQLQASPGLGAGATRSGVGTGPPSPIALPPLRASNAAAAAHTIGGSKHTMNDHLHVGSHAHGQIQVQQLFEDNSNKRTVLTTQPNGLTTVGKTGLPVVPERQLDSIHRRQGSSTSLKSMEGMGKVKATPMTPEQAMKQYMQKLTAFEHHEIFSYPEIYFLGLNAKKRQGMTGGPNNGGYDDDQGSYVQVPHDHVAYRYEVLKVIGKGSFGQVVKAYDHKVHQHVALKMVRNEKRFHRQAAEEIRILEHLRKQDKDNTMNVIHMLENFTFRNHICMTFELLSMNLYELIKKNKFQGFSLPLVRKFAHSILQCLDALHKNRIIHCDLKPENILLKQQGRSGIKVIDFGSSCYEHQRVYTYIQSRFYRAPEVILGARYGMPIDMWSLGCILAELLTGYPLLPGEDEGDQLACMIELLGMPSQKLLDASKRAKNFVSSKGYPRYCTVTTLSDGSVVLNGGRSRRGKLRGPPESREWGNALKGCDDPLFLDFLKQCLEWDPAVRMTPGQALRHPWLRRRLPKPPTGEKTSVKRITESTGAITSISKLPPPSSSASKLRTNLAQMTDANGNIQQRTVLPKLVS
# [56] = target: Dual specificity tyrosine-phosphorylation-regulated kinase 2 (Homo sapiens) (UniProt Q92630); settings: at 1 µM
# Phosphorylase b kinase gamma catalytic chain, skeletal muscle/heart isoform (Homo sapiens), sequence (Q16816 whole entry, looked up, canonical isoform): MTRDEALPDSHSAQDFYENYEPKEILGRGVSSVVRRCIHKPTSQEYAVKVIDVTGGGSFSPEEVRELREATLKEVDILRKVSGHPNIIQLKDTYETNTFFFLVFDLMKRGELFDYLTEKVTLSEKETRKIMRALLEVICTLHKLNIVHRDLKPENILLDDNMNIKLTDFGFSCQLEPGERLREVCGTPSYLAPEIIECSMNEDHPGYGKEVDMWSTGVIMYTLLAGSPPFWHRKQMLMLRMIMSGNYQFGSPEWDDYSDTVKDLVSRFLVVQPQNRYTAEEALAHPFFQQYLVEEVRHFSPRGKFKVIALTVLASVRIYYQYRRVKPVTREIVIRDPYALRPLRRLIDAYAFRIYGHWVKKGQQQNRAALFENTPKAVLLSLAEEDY
smiles,measurement,setting,value
CNC(=O)Oc1cc(C)c(/C=C/c2cncc(C(=O)NC)c2)c(C)c1,inhibition,[1],0.86%
same,inhibition,[2],-0.55%
same,inhibition,[3],0.19%
same,inhibition,[4],3.49%
same,inhibition,[5],4.46%
same,inhibition,[6],1.16%
same,inhibition,[7],0.83%
same,inhibition,[8],1.46%
same,inhibition,[9],-0.21%
same,inhibition,[10],0.61%
same,inhibition,[11],-0.49%
same,inhibition,[12],0.47%
same,inhibition,[13],0.29%
same,inhibition,[14],-1.1%
same,inhibition,[15],46.9%
same,inhibition,[16],88.6%
same,inhibition,[17],7.72%
same,inhibition,[18],30.4%
same,inhibition,[19],2.75%
same,inhibition,[20],3.73%
same,inhibition,[21],1.39%
same,inhibition,[22],0.21%
same,inhibition,[23],1.46%
same,inhibition,[24],-0.8%
same,inhibition,[25],1.61%
same,inhibition,[26],3.51%
same,inhibition,[27],1.33%
same,inhibition,[28],2.91%
same,inhibition,[29],0.3%
same,inhibition,[30],2.73%
same,inhibition,[31],1.68%
same,inhibition,[32],4.49%
same,inhibition,[33],-0.06%
same,inhibition,[34],-0.3%
same,inhibition,[35],0.63%
same,inhibition,[36],-1.72%
same,inhibition,[37],1.5%
same,inhibition,[38],0.5%
same,inhibition,[39],0.33%
same,inhibition,[40],1.01%
same,inhibition,[41],0.95%
same,inhibition,[42],2.18%
same,inhibition,[43],0.2%
same,inhibition,[44],-0.43%
same,inhibition,[45],-2.38%
same,inhibition,[46],0.77%
same,inhibition,[47],1.89%
same,inhibition,[48],4.38%
same,inhibition,[49],0.33%
same,inhibition,[50],1.86%
same,inhibition,[51],-0.43%
same,inhibition,[52],6.77%
same,inhibition,[53],-0.07%
same,inhibition,[54],0.76%
same,inhibition,[55],2.64%
same,inhibition,[56],2.73%
